Measured values published in PubChem BioAssay AID1159580 (chemical genetic matrix, 2015).
Hit rate of the full screen: of about 5,500 compounds, about 2,000 (36%) were called active. Another 18% or so got no clear call; they are omitted. Cut-off read from the data, not from the text of the source: active = normalized growth mostly below about 0.91 (no sharp cut-off); inconclusive = no clear call, values can overlap the other calls; inactive = mostly above about 0.92. The list shows a part of the results.

Test: chemical genetic growth profiling, strain panel (AID 1159580);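 note: tested at 20 µM; growth read once vehicle control cultures reached saturation at 30 °C; 1 = growth at the plate median or of vehicle wells; lower values mean less growth of the strain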
Settings: S. cerevisiae deletion strains, growth OD

Measured: normalized growth

COc1ccc(C2CC(c3ccc(C)cc3C)=NN2C(C)=O)cc1 (stereo unspecified)
inactive: locus YAR019C, strain CDC15, active compounds read low 0.997 | locus YBL105C, strain PKC1, active compounds read low 0.993 | locus YBR135W, strain CKS1, active compounds read low 0.984 | locus YBR136W, strain MEC1, active compounds read low 0.981 | locus YBR160W, strain CDC28, active compounds read low 0.995 | locus YDL017W, strain CDC7, active compounds read low 0.992 | locus YDL028C, strain MPS1, active compounds read low 0.984 | locus YDL101C, strain DUN1, active compounds read low 0.987 | locus YDL108W, strain KIN28, active compounds read low 0.977 | locus YDL132W, strain cdc53, active compounds read low 0.994 | locus YDL214C, strain PRR2, active compounds read low 0.872 | locus YDR052C, strain DBF4, active compounds read low 0.999 | locus YDR054C, strain cdc34, active compounds read low 0.983 | locus YDR226W, strain ADK1, active compounds read low 0.985 | locus YDR477W, strain SNF1, active compounds read low 0.919 | locus YER123W, strain YCK3, active compounds read low 0.85 | locus YER133W, strain GLC7, active compounds read low 0.911 | locus YFL009W, strain cdc4, active compounds read low 0.984 | locus YFL029C, strain CAK1, active compounds read low 0.994 | locus YFR003C, strain YPI1, active compounds read low 0.988 | locus YFR019W, strain FAB1, active compounds read low 0.937 | locus YFR028C, strain CDC14, active compounds read low 0.981 | locus YGR040W, strain KSS1, active compounds read low 0.89 | locus YGR052W, strain FMP48, active compounds read low 0.971 | locus YGR092W, strain DBF2, active compounds read low 0.909 | locus YHR030C, strain SLT2, active compounds read low 1.04 | locus YHR079C, strain IRE1, active compounds read low 0.971 | locus YHR082C, strain KSP1, active compounds read low 0.984 | locus YHR205W, strain SCH9, active compounds read low 0.931 | locus YIL147C, strain SLN1, active compounds read low 0.978 | locus YJL095W, strain BCK1, active compounds read low 0.967 | locus YJL128C, strain PBS2, active compounds read low 0.907 | locus YJL157C, strain FAR1, active compounds read low 0.889 | locus YJR016C, strain ILV3, active compounds read low 0.994 | locus YJR066W, strain TOR1 (second series), active compounds read low 0.881 | locus YJR066W, strain TOR1, active compounds read low 0.978 | locus YKL048C, strain ELM1, active compounds read low 0.955 | locus YKL067W, strain YNK1, active compounds read low 0.908 | locus YKL101W, strain HSL1, active compounds read low 0.905 | locus YKL193C, strain SDS22, active compounds read low 0.989 | locus YKL203C, strain TOR2, active compounds read low 0.981 | locus YLR113W, strain HOG1, active compounds read low 0.868 | locus YLR133W, strain CKI1, active compounds read low 0.93 | locus YLR403W, strain SFP1, active compounds read low 0.916 | locus YML070W, strain DAK1, active compounds read low 0.888 | locus YMR001C, strain CDC5, active compounds read low 0.998 | locus YMR205C, strain PFK2 (second series), active compounds read low 0.913 | locus YMR277W, strain FCP1, active compounds read low 0.986 | locus YNL006W, strain LST8, active compounds read low 0.998 | locus YNL020C, strain ARK1, active compounds read low 0.914 | locus YNL161W, strain CBK1, active compounds read low 0.997 | locus YNL183C, strain NPR1, active compounds read low 0.995 | locus YNL207W, strain RIO2, active compounds read low 0.991 | locus YNL222W, strain SSU72, active compounds read low 0.991 | locus YNL307C, strain MCK1 (second series), active compounds read low 0.931 | locus YOL078W, strain AVO1, active compounds read low 0.994 | locus YOL136C, strain PFK27, active compounds read low 0.887 | locus YOR061W, strain CKA2, active compounds read low 0.881 | locus YOR119C, strain RIO1, active compounds read low 0.979 | locus YOR231W, strain MKK1, active compounds read low 0.927 | locus YOR329C, strain SCD5, active compounds read low 0.997 | locus YPL031C, strain PHO85, active compounds read low 0.917 | locus YPL153C, strain RAD53, active compounds read low 0.905 | locus YPL204W, strain HRR25, active compounds read low 0.922 | locus YPL209C, strain IPL1, active compounds read low 0.998 | locus YPL256C, strain CLN2, active compounds read low 0.975 | locus YPR025C, strain CCL1, active compounds read low 0.992 | locus YPR106W, strain ISR1, active compounds read low 0.979 | locus YPR111W, strain DBF20, active compounds read low 0.977 | strain NNK1, active compounds read low 0.97 | strain TSCII, active compounds read low 0.995
